Screening results deposited in PubChem BioAssay by Milwaukee Institute for Drug Discovery.
Cy5 interf NS3h: counter-screen for HCV NS3 helicase inhibitors: fluorescence interference; Cy5-dT15 DNA with NS3h; actives lie on both sides; signal over control mean, under 1 quenches; fluorescence interference ratio at 100 µM; 6% of 16,000 active;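 active means compound fluorescence over control fluorescence at most 0.8, a quencher, or at least a set upper limit, an enhancer; inactive means ratio between 0.8 and the set upper limit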
NS3h inh CB: hepatitis C NS3 helicase inhibition, primary screen | NS3h Cy5-dT15 DNA binding, fluorescence polarization | inhibition, % at 100 µM | 1.6% of 16,000 active;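 active means inhibition above the average over every tested compound plus 3 SD, cut at about 40% in these data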
An asterisk follows results filed as active. Compounds with a hit are over-represented: about 6.8% of the library has one in this group of screens.

SMILES	Cy5 interf NS3h	NS3h inh CB
O=[N+]([O-])c1ccc(N2CCN(S(=O)(=O)c3ccccc3)CC2)cc1Sc1cccc2cccnc12	0.971	14.3
Cc1nnc(Nc2ccc3c(c2)ncn3-c2ccccc2)c2ccccc12	0.91	4.0
O=C(COc1ccc(/C=N\NS(=O)(=O)c2ccccc2)cc1)Nc1ccccc1	0.961	10.8
C=CCc1c(C)nc2cc(-c3ccc(C)cc3)[nH]n2c1=O	1.22*	62.5*
O=C1C2C(C(=O)N1/N=C\c1ccc(Cl)cc1)C1C=CC2C12CC2 (configuration not stated)	1.11	15.4
COc1ccc(NC(=O)/C(=C/c2ccccc2Cl)NC(=O)c2ccc(C)cc2)cc1	1.17	-1.3
Cc1c(C(=O)O)cccc1-n1c(=O)c2cc3c(=O)n(-c4cccc(C(=O)O)c4C)c(=O)c3cc2c1=O	0.967	0.3
COCCNC(=O)C(=O)NCCc1ccccc1	1.11	1.0
O=C1C(c2ccccc2)=NOC12CCCC2	1.04	-2.0
O=C1N=c2ccccc2=C1c1sc(=S)n(-c2ccc(C(=O)O)cc2)c1O	1.23*	2.5
CC1CCCC(C)N1C(=O)c1nn2c(c1Cl)NC(c1cccs1)CC2C(F)(F)F (configuration not stated)	0.988	9.4
Cc1c(C(=O)Nc2ccc([N+](=O)[O-])cc2)cnn1-c1ccccc1	0.578*	5.0
Cc1ccccc1OCCOc1ccc(/C=c2\sc3nc4ccccc4n3c2=O)cc1	1.11	12.9
CC1CC(Nc2ccccc2)c2ccccc2N1C(=O)c1ccc(Cl)cc1Cl (configuration not stated)	0.621*	12.4
CCc1ccc(C(=O)/C=C/c2cn(-c3ccccc3)nc2-c2cccnc2)cc1	1.09	4.6
CCOc1ccc(NC(=S)NC(=O)/C=C/c2ccc(OC)c(OC)c2)c([N+](=O)[O-])c1	0.801*	-5.7
Cc1nc(Nc2nc(O)cc(=O)[nH]2)nc2c(C)cccc12	0.642*	-3.7
Cc1cc(C)c(NC(=O)C(C)SCC(=O)Nc2ccc3ccccc3c2)c(C)c1 (configuration not stated)	1	18.1
CCn1c(-c2ccc([N+](=O)[O-])cc2)n[nH]c1=S	0.978	-2.8
Cc1ccsc1/C=C1\SC(=N)N(c2ccc3c(c2)OCO3)C1=O	1.47*	48.9*
CCOc1cc(C(=S)N2CCOCC2)cc(Br)c1OC(=O)c1ccc(Cl)cc1Cl	1.05	0.4
COc1cccc(CN2CCN(Cc3ccc([N+](=O)[O-])cc3)CC2)c1OC	0.991	4.6
O=C(CCN1C(=O)c2ccccc2C1=O)Nc1ccc(I)cc1	0.983	6.1
COc1ccc(/C(N)=N\OC(=O)c2ccccc2I)cc1OC	1.01	8.2
CCOc1ccc(NC(=O)/C=C/c2ccccc2)cc1	1.08	21.4
SMILES	Cy5 interf NS3h	NS3h inh CB
O=C(CCN1C(=O)c2ccccc2C1=O)Nc1ccccc1C(=O)N1CCOCC1	0.981	9.2
CC(=O)Nc1ccc(C(=O)N2CC(C)CC(C)C2)cc1 (configuration not stated)	0.687*	4.0
O=[N+]([O-])c1cccc2c1NC(c1ccccc1F)C1CC=CC21 (configuration not stated)	0.956	6.9
COc1cc(C(=O)Nc2c(C)cccc2C(C)C)c(Br)c(OC)c1OC	1.21*	7.3
COC(=O)c1cccc(NC(=O)C23CC4CC(C2)CC(C(=O)Nc2cccc(C(=O)OC)c2)(C4)C3)c1	1.02	7.3
CCc1ccc(S(=O)(=O)Nc2cc3c(C(=O)O)c(C)oc3c3ccccc23)cc1	0.72*	-17.9
O=C(NC(NC(=S)Nc1cc(Cl)ccc1Cl)C(Cl)(Cl)Cl)c1ccccc1Cl (configuration not stated)	0.941	6.1
Cc1ccc(-c2nnc(Nc3ccc4c(c3)ncn4C)c3ccccc23)cc1	0.911	18.4
O=C1NC(=S)N(c2cccc(Br)c2)C(=O)/C1=C/c1ccc(O)c(Cl)c1	1.16	-5.0
CC(=O)OCCCN1C(=O)c2ccc(S(=O)(=O)c3ccc4c(c3)C(=O)N(CCCOC(C)=O)C4=O)cc2C1=O	1.03	2.8
O=C(Nc1ccccc1)Nc1nnc(COc2ccc(Br)cc2)s1	0.979	21.3
Cc1nc2c(C)c(-c3ccccc3)[nH]n2c(=O)c1C	1.07	19.7
CCOc1cc(OCC)cc(C(=O)Nc2ccc(F)cc2)c1	1.03	20.3
O=C(N=Nc1c(O)[nH]c(=O)[nH]c1=O)c1cncc(Br)c1	1.01	19.4
CCOC(=O)c1sc(NC(=O)c2ccc(Cl)cc2Cl)nc1C	0.636*	8.7
CCOC(=O)CNC(=O)c1ccc(OC)cc1	0.709*	4.0
O=C1c2cc(S(=O)(=O)NCCCO)ccc2-c2ccc(S(=O)(=O)NCCCO)cc21	0.63*	-5.2
N/C(Cc1ccc([N+](=O)[O-])cc1)=N/OC(=O)c1cccc(Br)c1	1.03	17.4
O=C(Nc1ccc(OC(F)(F)F)cc1)c1cc2n(n1)C(C(F)(F)F)CC(c1cccs1)N2 (configuration not stated)	0.71*	8.7
C=CCN1C(=O)/C(=C\c2ccc(OCc3ccccc3)cc2)SC1=S	1.05	5.4
COc1ccc(C(=O)NCc2ccccc2C)cc1	1.04	4.0
COc1ccc(/C=C(\C#N)C(=O)Nc2ccccc2)cc1C	1.03	0.4
O=C(Nc1cccc(Cl)c1)c1cc2nc(-c3ccc4c(c3)OCO4)cc(C(F)(F)F)n2n1	0.666*	-9.9
CCOC(=O)CCc1c(C)nc2c(C)c(-c3ccccc3)[nH]n2c1=O	1.21*	8.2
O=C(Nc1ccccc1Br)C1CN(S(=O)(=O)c2ccccc2)CCN1S(=O)(=O)c1ccccc1 (configuration not stated)	1.09	-1.3
SMILES	Cy5 interf NS3h	NS3h inh CB
CCN1/C(=C2/OC(=S)N(C)C2=O)C=Cc2cc(C)ccc21	0.903	9.1
CN1C(=O)/C(=C\c2ccsc2)SC1=S	0.692*	35.6
Cc1ccc(S(=O)(=O)N2CCN(Cc3ccccc3)CC2)cc1[N+](=O)[O-]	0.978	2.3
Cn1cnc2cc(Nc3nnc(-c4ccc(Cl)cc4)c4ccccc34)ccc21	0.702*	11.7
COc1ccccc1NC(=O)/C(=C/c1ccco1)NC(=O)c1ccc(C)cc1	1.3*	10.0
CN(C)c1ccc(C2C(=C(O)c3ccc(F)cc3)C(=O)C(=O)N2CCCCCC(=O)O)cc1 (configuration not stated)	0.995	-2.8
Cc1ccc(C(O)(CNCc2ccccc2)c2ccc(Br)cc2)cc1 (configuration not stated)	0.928	7.0
CCOC(=O)c1c(C)oc2c(Br)cc(NS(=O)(=O)c3ccccc3)cc12	0.972	13.9
COc1cc(/C=c2\sc3nc4ccccc4n3c2=O)ccc1OS(=O)(=O)c1ccccc1[N+](=O)[O-]	1.22*	18.5
CC(Nc1cc(N2CCN(C)CC2)ccc1[N+](=O)[O-])c1ccc(Br)cc1 (configuration not stated)	0.899	18.8
O=C1C(=O)N(CCO)C(c2ccc(Br)cc2)C1=C(O)c1ccc(Cl)cc1 (configuration not stated)	0.886	-10.6
O=C1NC(=O)/C(=C/c2ccc(OC(=O)c3ccccc3I)cc2)S1	1.15	7.8
CCCCNC(=O)/C(=C\c1ccc(-c2cccc([N+](=O)[O-])c2)o1)NC(=O)c1ccccc1	1.04	7.2
CC(C)(C)c1ccc(C2C(=C(O)c3ccc(F)cc3)C(=O)C(=O)N2c2nncs2)cc1 (configuration not stated)	0.982	7.2
O=c1[nH]c(/C=C\c2ccccc2Cl)c([N+](=O)[O-])c(=O)[nH]1	0.903	-9.4
O=[N+]([O-])c1ccc(N2CCNCC2)cc1Sc1cccc2cccnc12	0.75*	1.5
O=C1/C(=C/c2cccc3ccccc23)SC(=S)N1C1CCS(=O)(=O)C1 (configuration not stated)	0.995	7.6
O=C1c2cc(S(=O)(=O)Nc3ccncc3)ccc2-c2ccc(S(=O)(=O)Nc3ccncc3)cc21	0.921	15.0
COc1cc(C=C2C(=O)NC(=S)NC2=O)cc(Br)c1O	1	30.6
Cc1cccc(/C=C2/SC(=S)N(C)C2=O)c1	0.678*	5.0
COc1ccc(/C(C)=N\N=C2/NC(=O)C(CC(=O)Nc3cc(Cl)ccc3Cl)S2)cc1 (configuration not stated)	1.22*	10.0
